About 83,000 compounds went through this panel and 20% of them were active in at least one assay; those are over-represented in the sample as a whole.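 Compound tested at a single concentration for 48 hours in 96-well plates; a percent growth value below 10 was scored as active.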 The source made the active and inactive calls.
Tests used:
Experiment in all cases: NCI-60 one-dose screen, 48 h (100 = growth as untreated, 0 = no growth, -100 = all killed)
Conditions in all cases: 10 µM unless noted
SR leukemia = system: SR leukemia
RPMI-8226 leukemia = system: RPMI-8226 leukemia
OVCAR-8 ovarian = system: OVCAR-8 ovarian
OVCAR-5 ovarian = system: OVCAR-5 ovarian
OVCAR-4 ovarian = system: OVCAR-4 ovarian
SK-OV-3 ovarian = system: SK-OV-3 ovarian
IGROV1 ovarian = system: IGROV1 ovarian
OVCAR-3 ovarian = system: OVCAR-3 ovarian
HS 578T breast = system: HS 578T breast
NCI/ADR-RES ovarian = system: NCI/ADR-RES ovarian
T-47D breast = system: T-47D breast
BT-549 breast = system: BT-549 breast
MDA-MB-435 melanoma = system: MDA-MB-435 melanoma
SW-620 colon = system: SW-620 colon
MCF7 breast = system: MCF7 breast
HCT-116 colon = system: HCT-116 colon
HCC-2998 colon = system: HCC-2998 colon
KM12 colon = system: KM12 colon

Measured: growth

Ic1ccccc1I
inactive: SR leukemia 90.1% | RPMI-8226 leukemia 104% | OVCAR-8 ovarian 96.8% | OVCAR-5 ovarian 98% | OVCAR-4 ovarian 101% | SK-OV-3 ovarian 106% | IGROV1 ovarian 99.8% | OVCAR-3 ovarian 110% | HS 578T breast 97.1% | NCI/ADR-RES ovarian 101% | T-47D breast 107% | BT-549 breast 115% | MDA-MB-435 melanoma 111% | SW-620 colon 108% | MCF7 breast 91.5% | HCT-116 colon 98.5% | HCC-2998 colon 98.2% | KM12 colon 104%

Cc1ccc2nc(NC(=O)CSc3nc(-c4ccccc4)c(C#N)c4nnnn34)sc2c1
inactive: SR leukemia 72.8% | RPMI-8226 leukemia 117% | OVCAR-8 ovarian 108% | OVCAR-5 ovarian 113% | OVCAR-4 ovarian 101% | SK-OV-3 ovarian 100% | IGROV1 ovarian 102% | OVCAR-3 ovarian 122% | HS 578T breast 98% | NCI/ADR-RES ovarian 106% | T-47D breast 100% | BT-549 breast 106% | MDA-MB-435 melanoma 105% | SW-620 colon 104% | MCF7 breast 95.7% | HCT-116 colon 99.1% | HCC-2998 colon 103% | KM12 colon 102%

C=C1C(=O)O[C@H]2[C@H]1CC/C(COC(=O)/C=C\C(=O)NCc1ccc(Cn3c(=O)sn(CCCl)c3=O)cc1)=C\CC[C@@]1(C)O[C@@H]21
inactive: SR leukemia 15.5% | RPMI-8226 leukemia 74.8% | OVCAR-8 ovarian 86.9% | OVCAR-5 ovarian 91% | OVCAR-4 ovarian 96.3% | SK-OV-3 ovarian 115% | IGROV1 ovarian 34.8% | OVCAR-3 ovarian 36.2% | HS 578T breast 110% | NCI/ADR-RES ovarian 108% | T-47D breast 84.7% | BT-549 breast 85.5% | MDA-MB-435 melanoma 65.8% | SW-620 colon 31.2% | MCF7 breast 61.8% | HCT-116 colon 68.7% | HCC-2998 colon 117% | KM12 colon 97.1%

COC(=O)c1c2c(n3ccccc13)C(=O)c1ccccc1C2=O
inactive: SR leukemia 38.7% | RPMI-8226 leukemia 68.3% | OVCAR-8 ovarian 45% | OVCAR-5 ovarian 116% | OVCAR-4 ovarian 77.3% | SK-OV-3 ovarian 94.8% | IGROV1 ovarian 57.5% | OVCAR-3 ovarian 55.7% | HS 578T breast 73.7% | NCI/ADR-RES ovarian 65.4% | T-47D breast 73.4% | BT-549 breast 68.1% | MDA-MB-435 melanoma 84.6% | SW-620 colon 40.9% | MCF7 breast 42.5% | HCT-116 colon 27.9% | HCC-2998 colon 88.3% | KM12 colon 49.7%

CCCCNC(=O)Oc1ccc(/C(=C(/C)Cc2ccc(OC)cc2)c2ccc(OCCN3CCCCCC3)cc2)cc1
inactive: RPMI-8226 leukemia 33.6% | OVCAR-8 ovarian 89.9% | OVCAR-5 ovarian 96% | OVCAR-4 ovarian 84.4% | SK-OV-3 ovarian 85.8% | IGROV1 ovarian 92.3% | OVCAR-3 ovarian 63.9% | HS 578T breast 82.1% | NCI/ADR-RES ovarian 81.4% | T-47D breast 38.8% | BT-549 breast 93.2% | MDA-MB-435 melanoma 90.5% | SW-620 colon 85.9% | MCF7 breast 27.3% | HCT-116 colon 54.9% | HCC-2998 colon 83.8% | KM12 colon 60.6%
active: SR leukemia -44.2%

[2H]C([2H])([2H])Oc1ccc(F)cc1/C=C/C(=O)/C=C(/C=C/c1cc(F)ccc1OC([2H])([2H])[2H])OB(F)F
inactive: SR leukemia 22.7% | RPMI-8226 leukemia 10.7% | OVCAR-8 ovarian 19.2% | OVCAR-5 ovarian 107% | OVCAR-4 ovarian 74.7% | SK-OV-3 ovarian 107% | IGROV1 ovarian 87.4% | OVCAR-3 ovarian 42.1% | HS 578T breast 91.9% | NCI/ADR-RES ovarian 76.5% | T-47D breast 54.2% | BT-549 breast 87.7% | MDA-MB-435 melanoma 70.8% | SW-620 colon 45.1% | MCF7 breast 37% | HCT-116 colon 43.2% | HCC-2998 colon 114% | KM12 colon 101%

CC1=CC(c2ccco2)=C2C(N)=NNC2N1 (stereo unspecified)
inactive: SR leukemia 94.2% | RPMI-8226 leukemia 106% | OVCAR-8 ovarian 97.7% | OVCAR-5 ovarian 87.7% | OVCAR-4 ovarian 92.6% | SK-OV-3 ovarian 101% | IGROV1 ovarian 86.9% | OVCAR-3 ovarian 104% | HS 578T breast 105% | NCI/ADR-RES ovarian 98.9% | T-47D breast 85.1% | BT-549 breast 100% | MDA-MB-435 melanoma 101% | SW-620 colon 102% | MCF7 breast 91% | HCT-116 colon 100% | HCC-2998 colon 99.2% | KM12 colon 105%

CC/C(Cc1ccccc1)=C(\c1ccc(OCCCN(C)C)cc1)c1ccc(OC(=O)NCc2ccccc2)cc1
active: SR leukemia -22%
inactive: RPMI-8226 leukemia 60.4% | OVCAR-8 ovarian 76.1% | OVCAR-5 ovarian 90.6% | OVCAR-4 ovarian 75.7% | SK-OV-3 ovarian 91.2% | IGROV1 ovarian 59% | OVCAR-3 ovarian 87.8% | HS 578T breast 73.4% | NCI/ADR-RES ovarian 81.4% | T-47D breast 52.7% | BT-549 breast 95% | MDA-MB-435 melanoma 77.6% | SW-620 colon 14.5% | MCF7 breast 15.6% | HCT-116 colon 10.4% | HCC-2998 colon 70.4% | KM12 colon 72.8%

COc1ccc(N2CCC(=S)NC2=S)cc1
inactive: SR leukemia 112% | RPMI-8226 leukemia 103% | OVCAR-8 ovarian 99.1% | OVCAR-5 ovarian 104% | OVCAR-4 ovarian 90.1% | SK-OV-3 ovarian 116% | IGROV1 ovarian 105% | OVCAR-3 ovarian 103% | HS 578T breast 105% | NCI/ADR-RES ovarian 103% | T-47D breast 102% | BT-549 breast 105% | MDA-MB-435 melanoma 96.3% | SW-620 colon 104% | MCF7 breast 94.6% | HCT-116 colon 104% | HCC-2998 colon 104% | KM12 colon 101%

Oc1c(CN2CCCC2)cc(CSCc2ccccc2)c2cccnc12
active: SR leukemia -7.76% | RPMI-8226 leukemia 7.56% | OVCAR-8 ovarian 7.91% | OVCAR-4 ovarian -2.42% | SK-OV-3 ovarian -15.6% | IGROV1 ovarian -3.98% | OVCAR-3 ovarian 5.77% | NCI/ADR-RES ovarian -46.4% | T-47D breast -3.02% | MCF7 breast 8.46% | HCT-116 colon 7.5%
inactive: OVCAR-5 ovarian 41.8% | HS 578T breast 64.5% | BT-549 breast 28.5% | MDA-MB-435 melanoma 21.2% | SW-620 colon 13.6% | HCC-2998 colon 34.8% | KM12 colon 20.1%

CC(=O)OC[C@]12CC[C@@H]([C@@H](C)c3nnc(-c4ccncc4)o3)[C@@H]1[C@H]1CC[C@@H]3[C@@]4(C)CC[C@H](OC(C)=O)C(C)(C)[C@@H]4CC[C@@]3(C)[C@]1(C)CC2
inactive: SR leukemia 53.2% | RPMI-8226 leukemia 47.4% | OVCAR-8 ovarian 90.4% | OVCAR-5 ovarian 109% | OVCAR-4 ovarian 72.3% | SK-OV-3 ovarian 90.7% | IGROV1 ovarian 100% | OVCAR-3 ovarian 80.9% | HS 578T breast 92.1% | NCI/ADR-RES ovarian 90.6% | T-47D breast 66.5% | BT-549 breast 74.6% | MDA-MB-435 melanoma 87% | SW-620 colon 66.3% | MCF7 breast 84.9% | HCT-116 colon 45.2% | HCC-2998 colon 101% | KM12 colon 93.5%

CCOc1c(OC)cc2c(c1O)C(=O)N[C@@H]1[C@@H](O)[C@@H](O)[C@H](O)C[C@@H]21
inactive: SR leukemia 89.2% | RPMI-8226 leukemia 103% | OVCAR-8 ovarian 101% | OVCAR-5 ovarian 98.7% | OVCAR-4 ovarian 107% | SK-OV-3 ovarian 98.1% | IGROV1 ovarian 102% | OVCAR-3 ovarian 102% | HS 578T breast 100% | NCI/ADR-RES ovarian 110% | T-47D breast 92.8% | BT-549 breast 99.6% | MDA-MB-435 melanoma 108% | SW-620 colon 107% | MCF7 breast 92.1% | HCT-116 colon 104% | HCC-2998 colon 102% | KM12 colon 104%

Nc1nc(N)c(N=Nc2ccccc2)c(-c2ccccc2)n1
inactive: SR leukemia 38.7% | RPMI-8226 leukemia 62.5% | OVCAR-8 ovarian 77.5% | OVCAR-5 ovarian 56.9% | OVCAR-4 ovarian 66.4% | SK-OV-3 ovarian 50.6% | IGROV1 ovarian 15.3% | OVCAR-3 ovarian 67.2% | NCI/ADR-RES ovarian 75.1% | T-47D breast 10.2% | BT-549 breast 47% | MDA-MB-435 melanoma 73.1% | SW-620 colon 86.3% | MCF7 breast 19.4% | HCT-116 colon 69.7% | HCC-2998 colon 76.4% | KM12 colon 33.4%
active: HS 578T breast 3.4%

Nc1ncnc2c1N=C(c1ccc3c(c1)OCO3)CC(c1cccc(Nc3ccnc4cc(C(F)(F)F)ccc34)c1)N2 (stereo unspecified)
inactive: SR leukemia 23.3% | OVCAR-8 ovarian 67.7% | OVCAR-5 ovarian 108% | OVCAR-4 ovarian 89.2% | SK-OV-3 ovarian 80.2% | IGROV1 ovarian 84.2% | OVCAR-3 ovarian 95.1% | HS 578T breast 85.8% | NCI/ADR-RES ovarian 88.3% | T-47D breast 87.5% | BT-549 breast 112% | MDA-MB-435 melanoma 92.6% | SW-620 colon 69.1% | MCF7 breast 36.6% | HCT-116 colon 70.3% | HCC-2998 colon 90.6% | KM12 colon 50.1%
active: RPMI-8226 leukemia 5.05%

COc1ccc(/C=C(/c2ccccc2)[N+](=O)[O-])c(OC)c1
active: SR leukemia 6.7% | RPMI-8226 leukemia 1.5% | OVCAR-5 ovarian -9.82% | IGROV1 ovarian -35.9% | OVCAR-3 ovarian -80.6% | NCI/ADR-RES ovarian -4.93% | T-47D breast -6.78% | BT-549 breast -17.7% | MDA-MB-435 melanoma -21.6% | SW-620 colon -71.3% | MCF7 breast 3.58% | HCT-116 colon -42.8% | HCC-2998 colon -71.4% | KM12 colon -32.4%
inactive: OVCAR-8 ovarian 15.8% | OVCAR-4 ovarian 14.4% | SK-OV-3 ovarian 42.7% | HS 578T breast 46.1%

CC1C(/C=N/NC(N)=S)C(C#N)(C#N)C1(C#N)C#N (stereo unspecified)
inactive: SR leukemia 85.6% | RPMI-8226 leukemia 96.6% | OVCAR-8 ovarian 101% | OVCAR-5 ovarian 116% | OVCAR-4 ovarian 103% | SK-OV-3 ovarian 95.8% | IGROV1 ovarian 109% | OVCAR-3 ovarian 107% | HS 578T breast 91.7% | NCI/ADR-RES ovarian 110% | T-47D breast 84.6% | BT-549 breast 110% | MDA-MB-435 melanoma 98.3% | SW-620 colon 95.8% | MCF7 breast 97.1% | HCT-116 colon 105% | HCC-2998 colon 105% | KM12 colon 97%

CNC1=C([N+](=O)[O-])C(c2ccc(OC)cc2)C(C#N)=C(c2cccs2)O1 (stereo unspecified)
inactive: SR leukemia 112% | RPMI-8226 leukemia 111% | OVCAR-8 ovarian 103% | OVCAR-5 ovarian 108% | OVCAR-4 ovarian 100% | SK-OV-3 ovarian 110% | IGROV1 ovarian 108% | OVCAR-3 ovarian 99.4% | HS 578T breast 106% | NCI/ADR-RES ovarian 107% | T-47D breast 91.7% | BT-549 breast 117% | MDA-MB-435 melanoma 108% | SW-620 colon 106% | MCF7 breast 96% | HCT-116 colon 109% | HCC-2998 colon 109% | KM12 colon 103%

— PubChem BioAssay (NCI)
